PubChem BioAssay AID1159580 (chemical genetic matrix, 2015)
The campaign covered roughly 5,500 compounds. About 2,000 (36%) were called active. Not shown: some 18% with an inconclusive outcome. Rule as the data show it: active = normalized growth mostly below about 0.91 (no sharp cut-off); inconclusive = no clear call, values can overlap the other calls; inactive = mostly above about 0.92. The list shows a part of the results.

Test: chemical genetic growth profiling, strain panel (AID 1159580);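 also: tested at 20 µM; growth read once vehicle control cultures reached saturation at 30 °C; 1 = growth at the plate median or of vehicle wells; lower values mean less growth of the strain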
Settings: S. cerevisiae deletion strains, growth OD
[1] = locus YCL061C, strain MRC1, stronger effect = lower value
[2] = locus YHR030C, strain SLT2, stronger effect = lower value
[3] = locus YJL187C, strain SWE1, stronger effect = lower value

Measured: normalized growth

CC(=O)Nc1ccc(S(=O)(=O)Nc2onc(C)c2C)cc1
inactive: locus YAL021C, strain ccr4, stronger effect = lower value 0.984 | locus YAL026C, strain drs2, stronger effect = lower value 0.976 | locus YAL030W, strain snc1, stronger effect = lower value 0.98 | locus YBL061C, strain skt5, stronger effect = lower value 0.969 | locus YBR009C, strain hhf1, stronger effect = lower value 0.959 | locus YBR023C, strain chs3, stronger effect = lower value 0.97 | locus YBR171W, strain sec66, stronger effect = lower value 0.965 | locus YBR231C, strain swc5, stronger effect = lower value 0.981 | locus YBR279W, strain paf1, stronger effect = lower value 0.968 | locus YCL011C, strain gbp2, stronger effect = lower value 0.973 | locus YCL016C, strain dcc1, stronger effect = lower value 0.969 | [1] 0.985 | locus YCL069W, strain vba3, stronger effect = lower value 0.972 | locus YCR088W, strain abp1, stronger effect = lower value 0.965 | locus YDL005C, strain med2, stronger effect = lower value 0.969 | locus YDL040C, strain nat1, stronger effect = lower value 0.969 | locus YDR001C, strain nth1, stronger effect = lower value 0.963 | locus YDR069C, strain doa4, stronger effect = lower value 0.962 | locus YDR137W, strain rgp1, stronger effect = lower value 0.959 | locus YDR159W, strain sac3, stronger effect = lower value 0.946 | locus YDR195W, strain ref2 0.948 | locus YDR297W, strain sur2, stronger effect = lower value 0.967 | locus YDR334W, strain swr1, stronger effect = lower value 0.975 | locus YDR335W, strain msn5, stronger effect = lower value 0.972 | locus YDR392W, strain spt3, stronger effect = lower value 0.929 | locus YEL003W, strain gim4, stronger effect = lower value 0.974 | locus YEL037C, strain rad23, stronger effect = lower value 0.971 | locus YEL061C, strain CIN8 (second series), stronger effect = lower value 0.956 | locus YER015W, strain faa2, stronger effect = lower value 0.986 | locus YER016W, strain bim1, stronger effect = lower value 0.96 | locus YER111C, strain swi4, stronger effect = lower value 0.975 | locus YER155C, strain BEM2 (second series), stronger effect = lower value 0.971 | locus YFR010W, strain ubp6, stronger effect = lower value 0.959 | locus YGL167C, strain pmr1, stronger effect = lower value 0.968 | locus YGL173C, strain kem1, stronger effect = lower value 0.969 | locus YGL227W, strain vid30, stronger effect = lower value 0.966 | locus YGL240W, strain doc1, stronger effect = lower value 0.981 | locus YGL253W, strain hxk2, stronger effect = lower value 0.994 | locus YHR013C, strain ard1, stronger effect = lower value 0.963 | locus YHR027C, strain rpn1, stronger effect = lower value 0.989 | [2] 0.975 | locus YHR079C, strain IRE1, stronger effect = lower value 0.968 | locus YHR142W, strain chs7, stronger effect = lower value 0.965 | locus YJL092W, strain hpr5, stronger effect = lower value 0.971 | locus YJL095W, strain BCK1 (second series), stronger effect = lower value 0.975 | locus YJL095W, strain BCK1, stronger effect = lower value 1 | locus YJL115W, strain asf1, stronger effect = lower value 0.964 | locus YJL129C, strain trk1, stronger effect = lower value 0.983 | locus YJL154C, strain vps35, stronger effect = lower value 0.965 | locus YJL164C, strain tpk1, stronger effect = lower value 0.982 | locus YJL166W, strain qcr8, stronger effect = lower value 0.983 | [3] 0.97 | locus YJR066W, strain TOR1, stronger effect = lower value 0.908 | locus YKL160W, strain elf1, stronger effect = lower value 0.984 | locus YKR026C, strain gcn3, stronger effect = lower value 0.967 | locus YKR091W, strain srl3, stronger effect = lower value 0.977 | locus YLL001W, strain dnm1, stronger effect = lower value 0.951 | locus YLL026W, stronger effect = lower value 0.961 | locus YLL041C, strain sdh2, stronger effect = lower value 0.978 | locus YLR027C, strain aat2, stronger effect = lower value 0.973 | locus YLR113W, strain HOG1, stronger effect = lower value 0.975 | locus YLR221C, strain rsa3, stronger effect = lower value 0.987 | locus YLR258W, strain gsy2, stronger effect = lower value 0.971 | locus YLR262C, strain YPT6 (second series), stronger effect = lower value 0.98 | locus YLR320W, strain mms22, stronger effect = lower value 0.972 | locus YLR342W, strain FKS1, stronger effect = lower value 0.974 | locus YLR357W, strain rsc2, stronger effect = lower value 0.951 | locus YLR370C, strain arc18, stronger effect = lower value 0.957 | locus YLR384C, strain iki3, stronger effect = lower value 0.962 | locus YML120C, strain ndi1, stronger effect = lower value 0.988 | locus YMR058W, strain fet3, stronger effect = lower value 0.971 | locus YMR125W, strain sto1, stronger effect = lower value 0.937 | locus YMR129W, stronger effect = lower value 0.979 | locus YMR205C, strain PFK2, stronger effect = lower value 0.936 | locus YMR231W, strain pep5, stronger effect = lower value 0.969 | locus YNL071W, strain lat1, stronger effect = lower value 0.975 | locus YNL183C, strain NPR1, stronger effect = lower value 0.926 | locus YNL209W, strain ssb2, stronger effect = lower value 0.975 | locus YNL248C, strain rpa49, stronger effect = lower value 1.02 | locus YNL322C, strain KRE1 (second series), stronger effect = lower value 0.98 | locus YNR049C, strain mso1, stronger effect = lower value 0.969 | locus YOR001W, strain rrp6, stronger effect = lower value 0.985 | locus YOR070C, strain gyp1, stronger effect = lower value 0.977 | locus YOR080W, strain dia2, stronger effect = lower value 0.954 | locus YOR083W, strain WHI5, stronger effect = lower value 0.997 | locus YOR106W, strain vam3, stronger effect = lower value 0.996 | locus YOR231W, strain MKK1, stronger effect = lower value 0.989 | locus YOR265W, strain rbl2, stronger effect = lower value 0.973 | locus YOR270C, strain vph1, stronger effect = lower value 0.922 | locus YOR290C, strain snf2, stronger effect = lower value 0.964 | locus YPL051W, strain arl3, stronger effect = lower value 0.985 | locus YPL078C, strain atp4, stronger effect = lower value 0.981 | locus YPL106C, strain sse1, stronger effect = lower value 0.97 | locus YPL240C, strain hsp82, stronger effect = lower value 0.99 | locus YPL256C, strain CLN2, stronger effect = lower value 0.955

c1ccc(-c2csc(-c3ccncc3)n2)cc1
active: locus YAL013W, strain DEP1, stronger effect = lower value 0.916 | [2] 0.22 | locus YKL190W, strain CNB1, stronger effect = lower value 0.894 | locus YLR039C, strain RIC1, stronger effect = lower value 0.371 | locus YLR085C, strain ARP6, stronger effect = lower value 0.535 | locus YLR262C, strain YPT6, stronger effect = lower value 0.384 | locus YML094W, strain GIM5, stronger effect = lower value 0.814 | locus YNL298W, strain CLA4 (second series), stronger effect = lower value 0.829 | locus YOL006C, strain TOP1, stronger effect = lower value 0.379 | locus YPL241C, strain CIN2, stronger effect = lower value 0.8 | locus YPR135W, strain CTF4, stronger effect = lower value 0.515
inactive: locus YBR229C, strain ROT2, stronger effect = lower value 0.979 | [1] 0.944 | locus YDL101C, strain DUN1, stronger effect = lower value 0.967 | locus YDR150W, strain NUM1, stronger effect = lower value 0.934 | locus YEL061C, strain CIN8, stronger effect = lower value 0.914 | locus YGR078C, strain PAC10, stronger effect = lower value 0.974 | locus YGR229C, strain SMI1, stronger effect = lower value 0.958 | locus YHR087W, strain rtc3, stronger effect = lower value 0.981 | [3] 1.03 | locus YJR043C, strain POL32, stronger effect = lower value 0.974 | locus YJR075W, strain HOC1, stronger effect = lower value 0.987 | locus YLR058C, strain SHM2 (second series), stronger effect = lower value 0.972 | locus YMR219W, strain ESC1, stronger effect = lower value 0.971 | locus YMR263W, strain SAP30, stronger effect = lower value 0.946 | locus YMR307W, strain GAS1, stronger effect = lower value 0.737 | locus YNL128W, strain TEP1, stronger effect = lower value 0.937 | locus YNL153C, strain GIM3, stronger effect = lower value 0.964 | locus YNL322C, strain KRE1, stronger effect = lower value 0.989 | locus YNR030W, strain Alg12, stronger effect = lower value 0.901 | locus YPL055C, strain LGE1, stronger effect = lower value 0.832
